Source: PubChem BioAssay
HMGR II inh = blocks class II HMG-CoA reductase of Enterococcus faecalis; inhibition, % at 10 µM; 190,000 tested, 0.41% active; AID 1066; purified E. faecalis HMGR, NADPH absorbance 340 nm kinetic;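 active = inhibition above a set limit, the median over all tested compounds plus 3 SD, cut at about 9.5% in these data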;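 also: enzyme runs in reverse so mevalonate oxidation gives rising NADPH absorbance; 0% = complete reaction with DMSO and 100% = background rate lacking mevalonate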
Ins promoter up = MIN6 insulin promoter up-regulation. MIN6 insulin promoter-GFP reporter, high-content imaging; hits give high values. z-score at 5 µM. 190,000 tested, 0.3% active. AID 1625;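 active = z-score above 3 at 5 µM with at least 500 cells counted in the well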
Autophagy mod = autophagy modulation, high-content screen; MEF GFP-LC3 puncta imaging; test concentration mostly 10 µM; calls only at 10 µM (by protocol); 190,000 tested, 0.98% active; AID 463193;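 active = percentage of spot-positive cells more than 3 SD above its plate mean, without a fluorescence outlier flag or 80% toxicity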;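 also: spot-positive cell cutoff set from DMSO-treated cells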
INS promoter inh = TRM-6 insulin promoter activity inhibition; TRM-6 cells (human fetal islet line), insulin promoter-eGFP reporter, imaging; reporter expression induced with tamoxifen; inhibition, % at 2 µM; 130,000 tested, 0.9% active; AID 1273;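 active = inhibition above the mean plus 3 SD, with well images judged a real hit on visual review, cut at about 60% in these data, passing the limit was not always enough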
An asterisk follows results filed as active; i = inactive; nt = not tested or not shown; + = active, no number. Hits are enriched below; roughly 1.9% of the tested compounds scored in any of these assays.

SMILES	HMGR II inh	Ins promoter up	Autophagy mod	INS promoter inh
Cc1cc(C)n(-c2ccc(F)cc2CN2CCN(C3CCCC3)C(CCO)C2)n1 (configuration not stated)	-4.8	0.53	+	nt
COc1ccc(C(=O)N/N=C/C(Br)=C/c2ccccc2)cc1	-3.5	0.23	i	nt
COc1ccc(C(=O)CSc2ccc(-c3ccccc3)nn2)cc1	-0.2	1.83	i	nt
COc1ccc(NC(=O)c2cncc(Br)c2)c(S(=O)(=O)N2CCOCC2)c1	11.4*	0.58	i	53.3
CC(C)N(C(=O)COC(=O)[C@@H]1CC(O)CN1S(=O)(=O)c1ccc(C(C)(C)C)cc1)C(C)C (some centres not stated)	-0.1	-0.36	i	nt
CCCCCc1nc2c(c(=O)c3ccccc3n2C)c(=O)n1Cc1ccc(OC)cc1	nt	-1.07	nt	nt
O=C(N/C(=C/c1cccc([N+](=O)[O-])c1)C(=O)N1CCCCC1)c1cccs1	-8.1	1	i	23.7
COc1ccc(NC(=S)NC(NC(=O)c2cccc3ccccc23)C(Cl)(Cl)Cl)c([N+](=O)[O-])c1 (configuration not stated)	-0.8	0.17	+	-6.5
CCOc1ccc(-c2cn(-c3ccc(OC)cc3)c(SC)n2)cc1	5.8	-0.38	i	6.9
CCc1nc(NCCN2CCOCC2)c2oc3ccccc3c2n1	-8.5	0.29	i	84.6*
CCOc1ccccc1NC(=O)C1CCN(C(=O)c2cccs2)CC1	0.7	0.02	+	nt
CC(=O)OC(COc1ccccc1)Cn1cnc2cc(C)c(C)cc21 (configuration not stated)	1.3	nt	i	nt
N#C/C(=C\c1cn[nH]c1-c1ccc(Cl)cc1)C(=O)NC1CC1	-5.5	-0.92	i	79.3*
O=C(NCc1ccccc1)c1noc2c1CCCCC2	4.8	0.22	+	nt
CN(C)c1ccc(/C=N/NC(=O)CN(c2ccccc2Cl)S(C)(=O)=O)cc1Br	-3.2	3.57*	i	-65.8
CN(C)CCOC(=O)CCCCCCCCC(=O)OCCN(C)C	nt	-0.16	nt	nt
S=C(Nc1ccc(Cl)cc1)N1CCCC1	2.3	-0.09	i	-16.7
CC(C)SC1=NC(C)(C)C=C(/C=C/c2ccc(Cl)cc2Cl)N1	-2.5	3.58*	i	-61.3
Clc1ccc(-n2nnnc2-c2ccccc2)cc1	-5.4	nt	i	nt
CCCN1C(=O)/C(=C\C=C2\N(CC)c3ccccc3C2(C)C)SC1=S	-2.3	nt	+	nt
COc1ccc(N2CCN(C(=O)CN(c3ccc(Br)cc3)S(C)(=O)=O)CC2)cc1	-5.5	-1.2	i	75.0*
Cc1ccc(C2=Nc3ccccc3N=C(C(Cl)Cl)C2)cc1	0.6	nt	i	82.3*
O=C1S/C(=C\c2ccc(N3CCOCC3)o2)C(=O)N1c1ccccc1	-1.2	nt	+	nt
COc1ccc(NC(=O)c2ccc3c(c2)n(C)c(=O)n3C)cc1	20.8*	-0.12	i	-15.0
COCCNC(=S)N/N=C(\C)c1ccc(OC)cc1	-2.6	0.99	i	0.0
SMILES	HMGR II inh	Ins promoter up	Autophagy mod	INS promoter inh
c1ccc(COc2cccc(CNCc3cccnc3)c2)cc1	1.0	0.04	i	nt
CCc1cccc2cc3c(N)c(C(=O)Nc4ccc(S(=O)(=O)N5CCCC5)cc4)sc3nc12	-2.8	nt	+	-203.0
O=C(CCCn1cc([N+](=O)[O-])cn1)N1CCCCC1	-5.5	0.64	i	nt
CCCCCCN(C(=O)CCCCCN1C(=O)NC(c2cccc([N+](=O)[O-])c2)C(C(=O)OCc2ccccc2)=C1C)C(C(=O)NCCCC)c1ccc(OCC(=O)OC)c(C(=O)OC)c1 (configuration not stated)	nt	0.29	nt	nt
CN(C(=O)COc1cc(=O)n(C)c2ccccc12)c1ccc(Cl)cc1	1.1	1.05	i	nt
O=C(CCCn1c(=S)[nH]c2ccsc2c1=O)Nc1ccc2c(c1)OCCO2	-0.9	-0.06	i	nt
COc1ccc(-n2nnnc2-c2ccccc2)cc1	-2.4	-2.39	+	-45.2
O=C(COC(=O)c1ccc(NS(=O)(=O)c2ccc3c(c2)OCCO3)cc1)NC1CC1	5.5	0.09	i	91.7*
COc1cc(CC(=O)Nc2cccc(SC)c2)cc(OC)c1OC	1.8	-1.35	i	75.0*
CCOc1ccccc1Nc1nc(N)nc(CSc2nncn2C)n1	-2.8	0.19	i	40.5
CCOC(=O)c1nc(NNC(C)=O)sc1C	3.9	-0.42	i	17.6
NC(=O)CC(NC(=O)c1ccccc1)c1ccc(NC2CCCC2)c([N+](=O)[O-])c1 (configuration not stated)	nt	0.77	nt	nt
Cc1cccc(C(C)(C)C)c1OCCn1ccnc1	-6.1	nt	i	89.0*
CCOC(=O)C(C(=O)OCC)c1cc(Br)c2noc3c2c1C(=O)c1ccccc1-3	-6.9	2.41	+	-35.5
COc1ccc(NC(=S)NC(NC(=O)c2ccc(Cl)cc2Cl)C(Cl)(Cl)Cl)c([N+](=O)[O-])c1 (configuration not stated)	-0.6	-1.11	+	-113.3
CC(C)CCNC(=O)NC(=O)COC(=O)C1=COCCO1	-2.9	nt	i	77.8*
CC(C)N(Cc1ccccc1)C(=O)CCc1ccccc1	1.6	0.18	i	-11.8
O=C(CSc1nccc(=O)[nH]1)Nc1ccc2c(c1)OCCO2	-2.8	-0.61	i	nt
COc1ccc(S(=O)(=O)Nc2cc3c(C(C)=O)c(C)oc3c3ccccc23)cc1	-4.5	nt	+	-154.2
O=c1ccnc(Nc2ccc3c(c2)OCCO3)[nH]1	-1.1	3.66*	i	nt
COc1ccc(Nc2nc3ccccc3s2)cc1	-2.4	-0.13	i	nt
Cc1onc(-c2ccc(Cl)cc2)c1-c1ccnc(SCC(=O)Nc2cc(Cl)cc(Cl)c2)n1	nt	-0.11	nt	nt
O=C(O)Cc1nn(Cc2ccc(Cl)cc2)c(=O)c2ccccc12	1.7	0.23	i	nt
O=C1OC(c2cccs2)=N/C1=C/c1ccc(-c2cccc(C(=O)O)c2)o1	16.1*	0.65	i	nt
Cc1cc(-c2ccccc2)nc(N(C)NC(=O)c2c(F)cccc2F)c1S(C)(=O)=O	-1.3	0.38	i	35.5
SMILES	HMGR II inh	Ins promoter up	Autophagy mod	INS promoter inh
COc1cccc(CNC(=S)NC2CC2)c1	-0.4	0	i	nt
O=C(Nc1ccc(Oc2ccccc2)cc1)c1ccc(Cn2c(=O)[nH]c3ccsc3c2=O)cc1	19.9*	-0.29	i	-15.0
O=C(O)CCCN1C(=O)NC2NC(=O)NC21 (configuration not stated)	-0.8	0.47	+	38.5
CSc1ncc(Cl)c(C(=O)Nc2sc3c(c2C(=O)NCc2ccco2)CCCC3)n1	-0.9	0.09	+	-20.0
CCOCCCn1c(SCC(=O)NCc2ccco2)nc2c(sc3ccccc32)c1=O	-3.7	0.69	i	52.8
COCCCN=C1NN=C(c2cc(C)n(Cc3ccccc3Cl)c2C)CS1	4.4	-0.65	+	-45.5
C=CCNc1sc(C(=O)c2ccccc2)c(N)c1C#N	-0.3	-0.65	i	-2.7
CC1(C)Oc2ccc(C(=O)NC3CCCC3)cc2N(CC(=O)N2CCOCC2)C1=O	-1.9	0.64	+	nt
COc1ccc(S(=O)(=O)N2CCOCC2)cc1NC(=O)COc1cccnc1[N+](=O)[O-]	-7.8	0.38	i	-138.9
CCOC(=O)c1c(CSc2ccccc2)n(C)c2ccc(O)c(CN3CCOCC3)c12	-1.8	-0.22	i	nt
O=C1CCC/C1=C/Nc1ccc(Cl)cc1	-0.9	-0.52	i	82.3*
S=C(NCc1ccco1)Nc1cc(-c2ccccc2)[nH]n1	1.9	-0.52	i	nt
